# Experiments:
# ETS1 [1] = molecular target: T1, ETS1 (UniProt P14921); assay: TF binding intensity (PBM fluorescence), negative control probe (arbitrary fluorescence units); higher = stronger binding
# T1 sequence: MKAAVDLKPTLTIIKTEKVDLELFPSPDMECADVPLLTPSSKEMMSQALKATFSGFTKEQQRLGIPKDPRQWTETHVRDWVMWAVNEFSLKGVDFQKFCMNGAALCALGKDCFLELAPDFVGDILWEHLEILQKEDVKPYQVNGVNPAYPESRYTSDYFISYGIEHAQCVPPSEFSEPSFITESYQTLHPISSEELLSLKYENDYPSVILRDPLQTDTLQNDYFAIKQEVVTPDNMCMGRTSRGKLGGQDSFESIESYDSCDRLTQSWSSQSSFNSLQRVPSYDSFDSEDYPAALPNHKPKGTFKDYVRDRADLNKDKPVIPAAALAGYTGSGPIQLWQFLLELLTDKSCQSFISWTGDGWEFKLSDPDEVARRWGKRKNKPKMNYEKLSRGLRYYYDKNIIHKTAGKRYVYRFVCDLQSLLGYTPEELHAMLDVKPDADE
# Procedure: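 gcPBM negative-control 36-bp genomic probes lacking TF binding sites. Each was incubated with recombinant human ETS1 or RUNX1 alone and detected by antibody fluorescence. Values are medians over replicate spots (4 spots for the ETS1-RUNX1 arrays, 3 for the ETS1-ETS1 array). The probes sit in constant array flanks that are not printed.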
# ETS1 [2] = molecular target: T1, ETS1; assay: ETS1 binding intensity (PBM fluorescence), ETS1 alone (arbitrary fluorescence units); higher = stronger binding; conditions: ETS1 concentration 1 nM; RUNX1 concentration 0 nM
# ETS1 [3] = molecular target: T1, ETS1; assay: ETS1 binding intensity (PBM fluorescence) in presence of RUNX1, normalised to ETS1-only experiment (arbitrary fluorescence units); higher = stronger binding; conditions: ETS1 concentration 1 nM; RUNX1 concentration 25 nM
# RUNX1 = RUNX1 (UniProt Q01196); assay: RUNX1 binding intensity (PBM fluorescence), RUNX1 alone (arbitrary fluorescence units); higher = stronger binding; conditions: RUNX1 concentration 2 nM; ETS1 concentration 0 nM
# RUNX1, sequence (Q01196 whole entry): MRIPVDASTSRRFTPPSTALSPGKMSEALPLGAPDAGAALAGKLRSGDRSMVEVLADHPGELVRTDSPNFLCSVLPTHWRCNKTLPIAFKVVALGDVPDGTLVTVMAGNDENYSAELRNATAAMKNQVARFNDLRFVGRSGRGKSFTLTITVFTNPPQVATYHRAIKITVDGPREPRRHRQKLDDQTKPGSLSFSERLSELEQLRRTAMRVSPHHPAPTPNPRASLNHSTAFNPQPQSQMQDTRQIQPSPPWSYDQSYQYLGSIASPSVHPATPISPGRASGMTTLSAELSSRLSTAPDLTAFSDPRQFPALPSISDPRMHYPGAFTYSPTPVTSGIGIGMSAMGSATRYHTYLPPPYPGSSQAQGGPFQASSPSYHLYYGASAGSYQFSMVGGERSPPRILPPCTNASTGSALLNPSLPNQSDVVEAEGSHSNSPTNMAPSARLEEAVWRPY
# Procedure: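 Cooperative gcPBM on 36-bp genomic probes with neighbouring ETS1 and RUNX1 sites. Recombinant human RUNX1 (2 nM) was incubated alone or with ETS1 (25 nM) and detected with anti-RUNX1 antibody plus Alexa488 secondary. Values are medians over 4 replicate spots; the RUNX1+ETS1 data were normalised to the RUNX1-only data. The probes sit in constant array flanks that are not printed.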
# 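For RUNX1 binding intensity (PBM fluorescence), RUNX1 alone in this document: Full-length recombinant human RUNX1 bound to double-stranded 36-bp genomic probes on a high-density microarray, scored as Alexa488 fluorescence per spot via anti-RUNX1 antibody, median of four replicate spots.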
sequence,measurement,setting,value
AAATTTATCTGAGTCCAAAATCTCTCCCTTCAACCT (protein concentration 10 nM),TF binding intensity,ETS1 [1],119
GAAAGAGGCACATGGTGCCTCACAGCCTCCTCCCAG (protein concentration 10 nM),TF binding intensity,ETS1 [1],128
GAGCAGCGGGAGGAAGCTGCGGCGCGCAGAGCAGAG,ETS1 binding intensity,ETS1 [2],534
same,ETS1 binding intensity,ETS1 [3],486
CCGGGACCCCGCCCCCGATCCCCGCCTACCGGGGCC (protein concentration 10 nM),TF binding intensity,ETS1 [1],209
CTTAGTTCAGTGTAAGGGGCCTGGTTGTTGGATTTT (protein concentration 10 nM),TF binding intensity,ETS1 [1],119
AGCAGATTTGCTGCAGGAAACCACCGAGTCTCACGG,ETS1 binding intensity,ETS1 [2],1130
same,ETS1 binding intensity,ETS1 [3],1490
CCCGCTTCCGCGTTTTACTCGGTGCCCGCAGCGCCG,ETS1 binding intensity,ETS1 [2],445
same,ETS1 binding intensity,ETS1 [3],389
GCAGTCGCTAAGGGCGGAAACCACTGTTTGGGAGCT,ETS1 binding intensity,ETS1 [2],2110
same,ETS1 binding intensity,ETS1 [3],3180
CTGCACAAGGAAGCGCCTGTGTTGCTGTGGGCGGAG,ETS1 binding intensity,ETS1 [2],472
same,ETS1 binding intensity,ETS1 [3],402
CACACACTAAATCTCTGTACTAAATGAAAGGTTGCT (protein concentration 10 nM),TF binding intensity,ETS1 [1],139
TGGGATTCTCACTTCCGATCAGCGGTCCTGAACCCG,ETS1 binding intensity,ETS1 [2],707
same,ETS1 binding intensity,ETS1 [3],622
CAGGAGAAATATGAGATTAAGAACACATGATGTTAA (protein concentration 10 nM),TF binding intensity,ETS1 [1],123
CTTCCATCCAGGAAGCTTGTGGTGCAACAGCAGTGT,ETS1 binding intensity,ETS1 [2],840
same,ETS1 binding intensity,ETS1 [3],1100
GGGCCGCGCCGAGGGGACCACGGGACGCCCTCCTTC (protein concentration 10 nM),TF binding intensity,ETS1 [1],102
GGCAGGCAGCAGAGGAAACCACCCCCACCCACTCCC,ETS1 binding intensity,ETS1 [2],1420
same,ETS1 binding intensity,ETS1 [3],1640
CCGCACGCGGGCGCGGGCCAGCTGCAGATGGAGAAC (protein concentration 10 nM),TF binding intensity,ETS1 [1],136
CCTGTTCTGTGTTTGGAGCCAGCAGAGCAGGGAGGA (protein concentration 10 nM),TF binding intensity,ETS1 [1],153
ACCCTCTTTCCGGTGGAAAGCTGCGGCCTCCCAGAG,ETS1 binding intensity,ETS1 [2],464
same,ETS1 binding intensity,ETS1 [3],380
AGGCATAACAGAAAAACCTCAACTTAAATAGTGCTG (protein concentration 1 nM),TF binding intensity,ETS1 [1],626
CTACAAGTCGTGAAGGGGCGAGGCGCAAAAGCGTAG (protein concentration 10 nM),TF binding intensity,ETS1 [1],125
GAACCCAGGTCTGCTTCCTGTGGCCACCATCTGTGC,ETS1 binding intensity,ETS1 [2],761
same,ETS1 binding intensity,ETS1 [3],684
AACTTGTCCCTGGAATGTGGTTGAAACAGACTTAGG (protein concentration 1 nM),TF binding intensity,ETS1 [1],448
ATTTCTTGAGAAATCTGTGGTTATTATTTAACTCTT (protein concentration 1 nM),TF binding intensity,ETS1 [1],461
TTTTGGATGATGCAAACCGCGCAAAAGCAGCATTCA (protein concentration 1 nM),TF binding intensity,ETS1 [1],449
TTCTCCACTTCCTTCTTTACCTCACCTACCACATAA,ETS1 binding intensity,ETS1 [2],568
same,ETS1 binding intensity,ETS1 [3],544
CAAGAATGAGAAAGGAAGCTGGCGGTTGGGCAGGTG,ETS1 binding intensity,ETS1 [2],890
same,ETS1 binding intensity,ETS1 [3],1260
GGCATCTACCTCCCAGGAGCAAGCGGGAGACAGCCC (protein concentration 10 nM),TF binding intensity,ETS1 [1],134
TCAGCAGCTCGTGCTGCTTGAAGTGCTGGGGGCGAG (protein concentration 10 nM),TF binding intensity,ETS1 [1],153
TCTACATCCTGCAGTTCTCCATTGTGGCCATTAGGT,ETS1 binding intensity,ETS1 [2],443
same,ETS1 binding intensity,ETS1 [3],319
CACCTGCCTTGCTTCCTGCGGTGCAACCGGCGGGAG,ETS1 binding intensity,ETS1 [2],499
same,ETS1 binding intensity,ETS1 [3],585
ACTGCGCGCAGGGCCTGCAGCGGCAGCTGGACTGGG (protein concentration 10 nM),TF binding intensity,ETS1 [1],120
AACAGCTTTTGTCCAGGATGTGGCTTCATAGCCTTG,ETS1 binding intensity,ETS1 [2],1650
same,ETS1 binding intensity,ETS1 [3],2340
ACTCCGCCCCTTCCGCCTGGCGGTTCCACTTCTCGG,ETS1 binding intensity,ETS1 [2],480
same,ETS1 binding intensity,ETS1 [3],456
GGCTTGCCAAGAGGAAATTTGAAGCCACAATAACAT,ETS1 binding intensity,ETS1 [2],808
same,ETS1 binding intensity,ETS1 [3],951
ACTGGCTAAGGTCTCTCCTGACCTGATTCCATTCTT (protein concentration 10 nM),TF binding intensity,ETS1 [1],97.3
CAAGCCACTTCCTTTCTTGCTCCCACAACCTGTGTT,ETS1 binding intensity,ETS1 [2],579
same,ETS1 binding intensity,ETS1 [3],471
CTAAGTGCTCTTCCTGCCAACCTGTGGGCGCCTGGC,ETS1 binding intensity,ETS1 [2],559
same,ETS1 binding intensity,ETS1 [3],686
ACTTAGGTCTCTGTTACCACCATGAAACAATTTAGT (protein concentration 1 nM),TF binding intensity,ETS1 [1],545
AGAACAGGATGTTCTGAGTACAGCATGAACCTCAAA,ETS1 binding intensity,ETS1 [3],1210
GCATTTCTCAGAAAAGGAAGCGGTTGTGCCGGGAGG,ETS1 binding intensity,ETS1 [3],2100
CGGGGCATGCCGGACGCTGTGGTCCTGAAGGCCTGG,ETS1 binding intensity,ETS1 [3],423
AGCCGGAGGCGGAAGGAGCAGCGCTACCGCAGCGTC,ETS1 binding intensity,ETS1 [3],1130
CAGCTTCCGGGCTAATTAGCAGTCGCGGTGTGCCGC,ETS1 binding intensity,ETS1 [3],450
AGCGGCTTCCTGCTGGGCTTTTGCACTCCCCACAAC,ETS1 binding intensity,ETS1 [3],523
TCGGTGAAGGACGGAAGATGATAGCCACATTTCTTC,ETS1 binding intensity,ETS1 [3],485
TGACGGCCAGGAAGCCTGAAGCCGCAGGGGCCGCCG,ETS1 binding intensity,ETS1 [3],595
AACAACTGACCGGACAGAACACAGCCACAAAACACG,RUNX1 binding intensity,RUNX1,936
same,ETS1 binding intensity,ETS1 [3],544
GTGAATGAGGGGGAAGGAAGTGGTTTGGAAAAATAC,RUNX1 binding intensity,RUNX1,949
same,ETS1 binding intensity,ETS1 [3],2790
GTCCCCCGGAACCGTCTCCTCCCCCGCACGCGCCGC,ETS1 binding intensity,ETS1 [3],433
CTACATGTTTCACAGGAAGGTGGTCACCAGGAGGCA,ETS1 binding intensity,ETS1 [3],821
TACCACTGAAAGGATGTGCGGGTAGAAATGAGCAAT,ETS1 binding intensity,ETS1 [3],938
TTTCTTCCTGTTTGCATCACCCCAAACCCACTATCA,ETS1 binding intensity,ETS1 [3],469
TGAGGGCATAGGAAGTGATGGCCGCAAGGGGATGCC,ETS1 binding intensity,ETS1 [3],2390
CCGTGTCAGTGAGGATGTGGGCTGCCGGGCTGGGCG,ETS1 binding intensity,ETS1 [3],753
GTCAGGAAACACATAGTTGTGTTTAACCTCAGGAAA,ETS1 binding intensity,ETS1 [3],399
CTATATCACATCCTTTCTCTGACCGCGCTGACTTCG,ETS1 binding intensity,ETS1 [3],481
CTGTGGCCTAGAAGCTTCCTGCCGCAGCTCTGAGGA,ETS1 binding intensity,ETS1 [3],505
GAGTGCCGTTTCCCCCGCTCACCGCGGGCTAGGGAG,RUNX1 binding intensity,RUNX1,942
CAGGCCTGTGATTTCCTCTGAGTGGTTTTCTTGGCC,ETS1 binding intensity,ETS1 [3],401
GCTTCTTCAGCCACATCCTGACCACAGCCCAGATTC,RUNX1 binding intensity,RUNX1,2350
same,ETS1 binding intensity,ETS1 [3],1270
CAACAAGAGGAAATCAGAAACACTGAAGCCACAGCT,ETS1 binding intensity,ETS1 [3],463
AAGCTTCCTGGCCCTTTAAAAATGGCGGTTCCGCAC,ETS1 binding intensity,ETS1 [3],714
ACTGGCTTCACTTCCTCCGCGGTTCCTCGGAGCCGC,RUNX1 binding intensity,RUNX1,917
same,ETS1 binding intensity,ETS1 [3],514
ACGCTGGAATCGCGGAAACCGCCGGTGCACGTTGGA,ETS1 binding intensity,ETS1 [3],627
TAACTTGAACTTCCTTTTGACCACCTGTACGGTATA,ETS1 binding intensity,ETS1 [3],462
AGCGGATTCCGGACATAACAATCTACAGCGGTCTTA,ETS1 binding intensity,ETS1 [3],417
TAAATACCTCACAGGAAATTTGAGGTTGGATGAGAT,ETS1 binding intensity,ETS1 [3],2320
AGGCCAGACGCCTTCCGTGGTTTACGGTGAGGGTGG,RUNX1 binding intensity,RUNX1,884
GCAAACGGAAGAGAGGAACGAAGGCCGCAGAGCTTG,ETS1 binding intensity,ETS1 [3],481
CACTTGTCCTTCCTGGCCTGCGGCCGCCACCACTTC,ETS1 binding intensity,ETS1 [3],372
TGCCCCCTCCCCCTTCCGCTGTGGCCACCGGCTTTG,ETS1 binding intensity,ETS1 [3],780
TTTTCCGACGGAAGCCTTACTGCCGCAAACGTCACT,ETS1 binding intensity,ETS1 [3],503
CAGTTCCAGGAAGCAGCCCCAAGCTTGTGGCCCTGA,ETS1 binding intensity,ETS1 [3],305
TAAACCCTGCTTCCTGTCCCTGCGCCCCACAAGGAG,ETS1 binding intensity,ETS1 [3],1150
TTGGTGGCTTCCTGCCCAGGAGACCACACCCAGCTT,ETS1 binding intensity,ETS1 [3],486
GGATGGCGGAAGAGGCGGCTGAGGCCGCAGGACGTG,ETS1 binding intensity,ETS1 [3],4800
GCACGGCGGAATTTCAAATGGGGTTTTGTGGTTTCT,RUNX1 binding intensity,RUNX1,1220
GGAAAGCGGAAGAAAAAAGCAAGATGGGACCGCAAG,ETS1 binding intensity,ETS1 [3],928

# From the supplement of paper PMC10681739
